Source: the supplement of paper PMC6411743
± gives the standard deviation of the averaged measurements. The full data set covers some 6,500 targets. This sample favours those with the largest changes.

Compound: Nc1ncnc2c1ncn2[C@@H]1O[C@H](COP(=O)(O)OP(=O)(O)OP(=O)(O)O)[C@@H](O)[C@H]1O [adenosine triphosphate]
Assay: NP40-soluble protein abundance relative to vehicle (solubility fold change) (ratio); higher = more soluble protein in presence of ATP
Procedure, shortened: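 Eight concentrations, 0.1 to 10 mM, were tested on Jurkat crude lysate for 10 min at room temperature and then 3 min at 37 °C, in three independent experiments. The lysate was solubilised with 0.8% NP40 and benzonase, ultracentrifuged, and the supernatant TMT-labelled for LC-MS/MS. Each value is the fold change against the detergent-processed vehicle in its own replicate, from vsn-normalised intensities.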

UniProt Q96AD5, sequence (Q96AD5 whole entry): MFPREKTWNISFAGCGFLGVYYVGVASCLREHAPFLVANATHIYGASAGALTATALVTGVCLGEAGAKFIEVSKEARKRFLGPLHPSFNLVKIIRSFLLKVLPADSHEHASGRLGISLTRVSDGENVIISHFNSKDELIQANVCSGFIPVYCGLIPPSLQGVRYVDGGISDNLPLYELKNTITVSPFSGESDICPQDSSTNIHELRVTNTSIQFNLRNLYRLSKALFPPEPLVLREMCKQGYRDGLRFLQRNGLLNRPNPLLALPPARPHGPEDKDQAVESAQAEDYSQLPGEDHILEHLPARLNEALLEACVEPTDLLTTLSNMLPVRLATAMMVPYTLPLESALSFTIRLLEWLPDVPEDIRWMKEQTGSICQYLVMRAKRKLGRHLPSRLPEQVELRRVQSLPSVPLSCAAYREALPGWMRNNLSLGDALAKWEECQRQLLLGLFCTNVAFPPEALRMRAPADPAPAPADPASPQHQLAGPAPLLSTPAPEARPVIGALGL
UniProt Q92804, sequence (Q92804 whole entry): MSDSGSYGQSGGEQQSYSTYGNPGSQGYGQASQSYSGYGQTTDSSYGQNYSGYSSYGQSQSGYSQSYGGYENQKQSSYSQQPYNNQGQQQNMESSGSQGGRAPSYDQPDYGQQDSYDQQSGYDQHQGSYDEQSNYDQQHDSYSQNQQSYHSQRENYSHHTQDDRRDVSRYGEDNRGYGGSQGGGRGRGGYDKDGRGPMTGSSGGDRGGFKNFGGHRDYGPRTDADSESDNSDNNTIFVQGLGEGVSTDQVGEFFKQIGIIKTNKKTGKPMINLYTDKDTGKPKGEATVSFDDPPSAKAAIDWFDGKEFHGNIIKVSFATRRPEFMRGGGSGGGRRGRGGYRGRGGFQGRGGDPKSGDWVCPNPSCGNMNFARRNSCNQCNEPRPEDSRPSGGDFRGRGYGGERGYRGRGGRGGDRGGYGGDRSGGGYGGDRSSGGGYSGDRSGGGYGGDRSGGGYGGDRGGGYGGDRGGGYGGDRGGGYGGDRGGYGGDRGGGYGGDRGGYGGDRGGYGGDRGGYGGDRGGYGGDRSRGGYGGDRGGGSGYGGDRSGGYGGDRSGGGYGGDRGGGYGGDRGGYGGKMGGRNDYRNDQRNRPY
UniProt Q9H6W3, sequence (Q9H6W3 whole entry): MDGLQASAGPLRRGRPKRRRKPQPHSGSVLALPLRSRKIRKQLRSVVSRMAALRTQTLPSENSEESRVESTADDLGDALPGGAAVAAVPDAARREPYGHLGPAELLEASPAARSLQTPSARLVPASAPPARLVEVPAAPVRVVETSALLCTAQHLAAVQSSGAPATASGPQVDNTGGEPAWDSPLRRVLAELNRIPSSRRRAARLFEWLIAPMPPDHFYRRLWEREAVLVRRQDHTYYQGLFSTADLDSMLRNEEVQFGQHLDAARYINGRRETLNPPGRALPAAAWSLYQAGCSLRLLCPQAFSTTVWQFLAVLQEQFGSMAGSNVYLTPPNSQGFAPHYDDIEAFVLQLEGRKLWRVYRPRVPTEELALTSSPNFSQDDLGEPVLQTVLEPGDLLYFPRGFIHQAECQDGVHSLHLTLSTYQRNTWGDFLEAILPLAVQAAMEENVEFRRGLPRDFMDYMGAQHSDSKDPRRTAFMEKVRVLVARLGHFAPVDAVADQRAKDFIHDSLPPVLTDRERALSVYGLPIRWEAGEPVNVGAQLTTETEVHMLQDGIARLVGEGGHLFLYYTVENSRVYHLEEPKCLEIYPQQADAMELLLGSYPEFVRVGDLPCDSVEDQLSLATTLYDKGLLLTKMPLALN
UniProt Q9H6R4, sequence (Q9H6R4 whole entry, one chain of several): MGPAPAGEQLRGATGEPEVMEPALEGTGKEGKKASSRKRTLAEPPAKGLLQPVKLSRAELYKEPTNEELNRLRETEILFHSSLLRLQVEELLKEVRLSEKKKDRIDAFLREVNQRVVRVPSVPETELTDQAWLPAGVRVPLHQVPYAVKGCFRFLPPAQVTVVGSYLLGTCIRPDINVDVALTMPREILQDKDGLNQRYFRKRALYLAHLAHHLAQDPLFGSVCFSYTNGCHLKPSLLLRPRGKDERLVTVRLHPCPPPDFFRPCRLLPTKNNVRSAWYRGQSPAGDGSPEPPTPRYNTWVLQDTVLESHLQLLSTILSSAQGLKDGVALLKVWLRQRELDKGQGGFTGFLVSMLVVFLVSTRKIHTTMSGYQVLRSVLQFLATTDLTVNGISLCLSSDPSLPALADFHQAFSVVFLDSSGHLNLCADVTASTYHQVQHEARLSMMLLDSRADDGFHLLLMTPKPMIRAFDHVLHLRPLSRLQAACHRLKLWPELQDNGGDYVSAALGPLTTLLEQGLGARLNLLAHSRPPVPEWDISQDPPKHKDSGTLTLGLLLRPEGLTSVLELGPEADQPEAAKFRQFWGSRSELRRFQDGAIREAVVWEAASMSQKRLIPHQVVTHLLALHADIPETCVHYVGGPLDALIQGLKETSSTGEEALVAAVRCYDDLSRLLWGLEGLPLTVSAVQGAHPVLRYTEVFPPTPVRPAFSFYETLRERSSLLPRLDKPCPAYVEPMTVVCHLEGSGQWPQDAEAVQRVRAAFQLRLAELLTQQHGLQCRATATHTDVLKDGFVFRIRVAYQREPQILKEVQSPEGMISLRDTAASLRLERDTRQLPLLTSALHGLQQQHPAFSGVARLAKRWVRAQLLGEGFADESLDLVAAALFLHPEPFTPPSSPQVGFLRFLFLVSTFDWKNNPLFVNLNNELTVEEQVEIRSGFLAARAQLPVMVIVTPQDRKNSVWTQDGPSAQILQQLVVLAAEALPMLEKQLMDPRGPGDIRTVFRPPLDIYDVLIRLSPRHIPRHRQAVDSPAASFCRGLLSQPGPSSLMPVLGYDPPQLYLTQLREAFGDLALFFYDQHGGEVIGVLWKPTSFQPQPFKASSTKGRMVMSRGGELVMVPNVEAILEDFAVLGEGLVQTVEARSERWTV

Target	NP40-soluble protein abundance (concentration: 1mM)	NP40-soluble protein abundance (concentration: 2mM)	NP40-soluble protein abundance (concentration: 4mM)	NP40-soluble protein abundance (concentration: 6mM)	NP40-soluble protein abundance (concentration: 8mM)	NP40-soluble protein abundance (concentration: 10mM)
UniProt Q9H6W3	1.2 ± 0.019	1.25 ± 0.029	1.31 ± 0.063	1.46 ± 0.1	1.54 ± 0.11	1.73 ± 0.093
UniProt Q9H6R4|Q9H6R4-4|A0A0A0MRW6|Q9H6R4-2	1.08 ± 0.049	1.03 ± 0.018	1.28 ± 0.027	1.31 ± 0.041	1.39 ± 0.15	1.72 ± 0.15
PNPLA2 (UniProt Q96AD5)	1.04 ± 0.047	1 ± 0.069	1.02 ± 0.064	0.927 ± 0.12	0.994 ± 0.062	1.06 ± 0.1
UniProt Q92804|Q92804-2	1.05 ± 0.14	1.07 ± 0.15	1.24 ± 0.2	1.5 ± 0.29	1.59 ± 0.21	2.05 ± 0.3
